High-throughput results: PubChem, National Center for Advancing Translational Sciences (NCATS)
This excerpt belongs to a sample that is enriched for hits.
Pf Dd2 inh: qHTS Primary assay for Inhibitors of Plasmodium falciparum Dd2 growth in vitro; P. falciparum Dd2 growth, SYBR Green, 72 h; Potency, µM (highest dose often 28.9 µM), without a hit: at the top dose activity, negative = inhibition, hits mostly inhibitors; hit rate 4.3% among 120,000; AID 1347417, 2020; active = well fitted inhibition curve with a large enough effect;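 note: plate controls were DMSO vehicle for no effect and reference drug for full effect; nearly all actives have a fitted effect of over 65% in size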
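Readout: SYBR Green fluorescence, 485 nm excitation, 535 nm emission, after ~16 h lysis at 37C. Before that, Dd2-infected red cells (2.5% hematocrit) grew 72 h with compound, 29 uM top final concentration.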
* hit, by the source's call; i = inactive; [ ] = remark or other dose. Potency is the fitted concentration of half-maximal effect.

SMILES	Pf Dd2 inh
CC(C)NC(=O)N1CCCCCCNC(=O)[C@@H]2CCCC[C@@H]21	1%
O=C(NC1CCCC1)c1ccc2c(c1)N(Cc1ccccc1F)C(=O)c1ccccc1S2	i
COc1ccc2nc(CO[C@H]3CN(Cc4cn(C)c5ccccc45)C[C@H]3F)[nH]c2c1	-30%[44.1 µM]
CC(C)N1CCOC[C@H]1c1ncc(-c2ccc(OC(F)(F)F)cc2)[nH]1	-5%[44.1 µM]
O=C(NC(=O)c1ccccc1)Nc1ccc(-n2nc(C(F)(F)F)cc2C(F)(F)F)cc1	-5%
COCCN1C(=O)c2ccccc2C(C(=O)NCC(C)C)C12CCCC2 (stereo not given)	1%
CCCS(=O)(=O)c1ncc(Cl)c(C(=O)N(Cc2ccccc2)Cc2ccco2)n1	8%
NCc1ccccc1-c1cc(F)cc(F)c1	13µM*
c1ccc2c(c1)CCCN2CCCNc1ncncn1	-15%
c1ccc(-c2ccc3ncc(Nc4cnccn4)n3n2)cc1	i
COc1ccccc1C(=O)N1c2ccccc2C(C)(c2ccc(Cl)cc2)CC1(C)C (stereo not given)	8.9µM*
CC(C)NC(=O)N1Cc2ccccc2OC2(CCN(C(=O)c3ccc4[nH]ccc4c3)CC2)C1	10µM*
COc1ccc2[nH]c(C(=O)N3C[C@@H](Oc4ccccc4)C[C@H]3C(=O)N3CCOCC3)cc2c1	-16%
CC[C@H]1CN(S(C)(=O)=O)CC[C@H]1CC(=O)NCCOC	-20%[44.1 µM]
O=C(c1ccccc1F)N1CCC(c2nn(Cc3ccccc3)c(=O)[nH]2)CC1	27%
CCc1cccc(NC(=O)c2ccc3c(c2)N(CC)C2CCCCCN2C3=O)c1 (stereo not given)	5.6µM*
COc1ccc(-c2nc(C)c(C)cc2C#N)c2cccnc12	-1%
Cc1oc2c(c1C(=O)N1CCOCC1)CN(CCC(C)C)CC2	-20%
Cn1cnc(C(=O)N2[C@@H]3CC[C@H]2CC(NC(=O)c2ccc(F)cc2)C3)c1 (stereo not given in full)	-21%
COc1cccc(N2C(=O)NC(=NC3CCCCC3)C23CCCN(C(=O)c2ccccc2)C3)c1 (stereo not given)	15%
COc1ccc2nc(C[C@@H]3C[C@@H](C(C)C)[C@H](CNC(=O)CC4(CC(=O)O)CCCC4)C=C3C)[nH]c2c1	i
COCc1ccc2c(c1)c(OC(C)(C)C(=O)NCC[S+](C)(=O)[O-])nn2CCC(C)C	-27%[44.1 µM]
COCc1cc(C[C@@H]2C[C@H](NC(=O)c3ccnc(Cl)c3)C2(C)C)no1	i
COc1ccc(F)cc1[C@@H](NC(=O)C1=NNC(=O)CC1)C1CC(O)C1 (stereo not given in full)	-23%
CCOC(=O)C1CCCN(C(=O)C2CC(c3ccccc3)CN(C(=O)c3cccc(F)c3)C2)C1 (stereo not given)	i
SMILES	Pf Dd2 inh
COc1ccc(N2CCN(C(=O)CCc3conc3-c3ccc(F)cc3)CC2)cc1	i
COc1cccc(-c2cc3c(=O)n(CCNC(=O)c4ccc(F)cc4)ccn3n2)c1	-15%
O=C(Cc1ccccc1)N1CCC(c2n[nH]c(=O)n2Cc2ccc(F)cc2)CC1	i
CCC1(N2CCN(S(=O)(=O)c3ccc(Cl)s3)CC2)CCN(C(=O)C(C)C)C1 (stereo not given)	-11%
c1cncc(-c2ccnc(NCCCN3CCCc4ccccc43)n2)c1	11µM*
CCc1cc(=O)n(CC(=O)Nc2ccc(C)cc2Cl)c(N2CCOCC2)n1	i
CC1CCN(CC2CCCNCC2)CC1 (stereo not given)	15%
O=C(OCc1ccccc1)N1CCCN(c2cc(C3CC(O)C3)ncn2)CC1 (stereo not given)	-13%
COc1ccc(C[C@H](N)C(=O)NCc2c(C)ncc3c2CCNC3)cc1	-11%
COc1cccc(CC(=O)NC2CCN(C(=O)N3CC4CC(C3)[C@H]3CCCC(=O)N3C4)CC2)c1 (stereo not given in full)	30%
O=C(NCc1ccc2c(c1)CCN2C(=O)c1ccc(Cl)cc1)c1ccco1	35%
CCC1CCCCN1S(=O)(=O)c1ccc(C(=O)Nc2sc3c(c2C(=O)NC)CCC3)cc1 (stereo not given)	13µM*
CC(=O)N1CCc2c(sc3c2c(=O)n(-c2ccccc2)c(=O)n3CC(=O)Nc2cccc(C)c2)C1	-28%
COc1ccc(OC)c(NC(=O)Cn2c(-c3ccc(F)cc3)nc(C)c(CCO)c2=O)c1	-9%
O=C(NC[C@H]1O[C@H](Cc2cc(COc3ccccc3)on2)CC[C@@H]1O)Nc1ccc(F)cc1	-20%
COCCNC(=O)C1(C)CN(Cc2ccccc2)Cc2ccc(Nc3ccccc3)nc21 (stereo not given)	0%[44.1 µM]
O=C(NC[C@H]1OC[C@@H](NCc2cnc[nH]2)[C@@H]1O)c1ccncc1	12%[44.1 µM]
Cc1cn2nnc(C(=O)N3CCC(C(=O)NCc4cccc(Cl)c4)CC3)c2c(=O)[nH]1	4.5µM*
Cc1ccc(NC(=O)CSc2nc(-c3ccc(F)cc3)nc3c2Cc2c(CO)cnc(C)c2O3)cc1C	9%
Cc1cccc(Cn2c(CNC(=O)c3ccccc3)nc3ccccc32)c1	-5%
Cc1ccc2c(c1)N1C(=O)OC[C@@H]1CCNC2	23%[44.1 µM]
Cc1cc(C(=O)N2CCc3nnc([C@@H]4C[C@@H](O)CN4C(C)C)n3CC2)nn1C	11%
O=C(NCCCN1CCCCC1)c1[nH]c2ccccc2c1Sc1ccc(Cl)cc1	i
CCc1cc(=O)n(CC(=O)Nc2ccc(OC)cc2)c(-c2ccccc2)n1	-1%
CN1C(=O)C2(CCN(C(=O)Cc3ccccc3Cl)C2)c2ccccc21 (stereo not given)	3.2µM*
SMILES	Pf Dd2 inh
CCOc1cc(C2Sc3ccccc3NC3=C2C(=O)c2ccccc23)ccc1O (stereo not given)	11µM*
O=C(Nc1cc(F)ccc1Cl)c1cc2n(n1)CC(c1ccc(Br)cc1)OC2 (stereo not given)	i
COCCN(Cc1ccncc1)C(=O)C1CCN(C(=O)C2CC2)CC1	29%
CCOCc1nc(C2CCCN2S(=O)(=O)c2c(C)noc2C)no1 (stereo not given)	-19%
O=C(OCC1CCCO1)c1ccc2c(c1)N(Cc1ccccc1Cl)C(=O)c1ccccc1S2(=O)=O (stereo not given)	8.9µM*
COc1cc(NC(=O)Cn2cccc2-c2nc(-c3ccc(OC)c(F)c3)no2)cc(OC)c1	-20%
O=C(Cn1ncc2c3ccccc3n(Cc3ccc(F)cc3)c2c1=O)NC1CCCCCC1	i
CC[C@@H]1[C@@H](NC(=O)c2oc(COc3ccccc3)cc2C)[C@@H]2CCO[C@H]12	-19%
Cc1ccccc1CSc1cn(CC(=O)N2CCCCCC2)c2ccccc12	-26%
COc1ccccc1N1CCN(c2ncnc3c2cnn3-c2cc(Cl)ccc2C)CC1	8.9µM*
Cn1nc(C(=O)N2CCN(c3ccc(Cl)cc3)CC2)c2c1-c1ccccc1SC2	9%
Oc1ccc(-c2nc(-c3ccccc3)c(-c3ccc(Br)cc3)[nH]2)cc1	6.3µM*
COCCCn1c(C)cnc1C1CCN(C(=O)COc2ccccc2)C1 (stereo not given)	-18%
O=C1[C@H]2CN(Cc3ccccc3Cl)C[C@H]2C(=O)N1Cc1ccc2c(c1)OCO2	-5%
Cn1cnnc1C1CCN(C(=O)C2CCCN(C(N)=O)C2)CC1 (stereo not given)	5%
CN1CCCCCC(O)c2cc(C(=O)NCc3cccc(C(F)(F)F)c3)ccc21 (stereo not given)	10µM*
CCCN1CCN(c2cc3c(cc2F)c(=O)c(S(=O)(=O)c2ccc(Cl)cc2)cn3C)CC1	10µM*
Cc1cnc(CCNC(=O)NC(C)(C)C)n1Cc1ccccc1	4µM*
